# Laboratory results taken from PubChem BioAssay (NCATS).
# Values without a mark were called inactive. Results filed as inconclusive are left out. The source made the active and inactive calls. Unless noted, calls come from the whole dose curve; as a rule, active = well fitted curve in either direction with a large enough effect (not every such curve was filed as active); inconclusive = small, poorly fitted or top-dose-only effect, or another doubt; inactive = flat fitted curve, though single readings scatter.
# Tests used:
# [1] = molecular target: Lysosomal acid glucosylceramidase (Homo sapiens) (UniProt P04062); test: Glucocerebrosidase-p2 (AID 348; in the data active = potency below about 10 µM; note: potency is the fitted concentration of half-maximal effect); conditions: purified GBA, blue fluorogenic substrate, 40 min
# Method in brief: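 Compounds titrated from 0.6 nM upwards against 0.2 nM enzyme in pH 5.9 citric acid/KH2PO4, taurocholate, tween-20; blue fluorogenic substrate 80 uM, 40 min room temperature, stopped and read Ex 365/Em 440 for AC50.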
# [2] = AP1 Signaling Pathway (AID 357); conditions: ME-180 AP-1-bla reporter, EGF-induced, beta-lactamase ratio, 5 h; at 7.69 µM (top of the series) unless noted;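 note: ME-180 reporter cells stimulated with EGF at its EC50 level; % is set by controls: 0 for no effect and ±100 for the full control effect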
# Method in brief: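 A ratiometric CCF4 readout (405 nm excitation; 460 and 530 nm emission) quantified AP-1-driven beta-lactamase in ME-180 cells after 5 h with compound and EC50 EGF; AC50 values were derived for activators and inhibitors.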
# [3] = molecular target: Cytochrome P450 1A2 (Homo sapiens) (UniProt P05177); test: p450-cyp1a2 (AID 410; calls by dose curve; note: potency is the fitted concentration of half-maximal effect;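 for activity change, negative = inhibition: -100% = full effect of reference inhibitor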); conditions: recombinant CYP1A2, luciferin-ME demethylation, luminescence; series mostly up to 11.4 µM
# Method in brief: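 Luminescent readout of luciferin formed from Luciferin-ME by human CYP1A2; data normalized against complete inhibition by 57 uM furafylline. Enzyme 20nM, substrate 100uM at Km, 100mM KPO4 buffer, 60 min reaction at room temperature.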
# [4] = NFAT Signaling Pathway (AID 444); conditions: Jurkat NFAT-bla M1, carbachol, beta-lactamase ratio, 5 h; at 7.69 µM (top of the series) unless noted;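 note: carbachol stimulus at about its EC50 of 1 µM final; % is set by controls: 0 for no effect and ±100 for the full control effect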
# Method in brief: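 Jurkat cells carrying an NFAT-driven β-lactamase reporter and co-transfected muscarinic M1 receptor were treated with compound plus carbachol (1 uM final, an EC50 level) for 5 h at 37 °C. CCF4 loading followed for 1 h at RT; 460/530 nm ratio gave %activity.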
# [5] = Stat Signaling Pathway (AID 446); conditions: ME-180 SIE beta-lactamase reporter, IL-6 stimulated, 5 h; at 7.69 µM (top of the series) unless noted;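 note: ME-180 cervical cancer cells given 40 pM IL-6 alongside compound; SIE-controlled beta-lactamase reporter measured as 460/530 nm FRET emission ratio; % is set by controls: 0 for no effect and ±100 for the full control effect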
# Method in brief: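 ME-180 cells carrying a SIE-driven beta-lactamase reporter are stimulated with 40 pM IL-6 for 5 h at 37C in the presence of compound. The 460/530 nm FRET substrate ratio is read after 2.5 h at RT. Data are normalised to 300 pM IL-6 and to 125 nM JAK inhibitor controls.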
# [6] = molecular target: Glucocorticoid receptor (Homo sapiens) (UniProt P04150); test: GR-GFP Redistribution (AID 450;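 active = compounds whose dose series gives a full or clear partial fitted curve of increased nuclear translocation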; note: potency is the fitted concentration of half-maximal effect); conditions: U2OS GR-GFP nuclear translocation, laser cytometry, 2 h
# [7] = molecular target: Glucocorticoid receptor (Homo sapiens) (UniProt P04150); test: GR-EFC Redistribution (AID 451; calls by dose curve; note: potency is the fitted concentration of half-maximal effect); conditions: CHO-K1 GR-EFC translocation, beta-gal luminescence, 2 h
# Method in brief: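 CHO-K1 cells stably expressing nuclear-localized β-gal enzyme acceptor and GR fused C-terminally to the enzyme donor fragment; ligand-driven nuclear translocation restores β-gal by complementation. Compounds titrated up to 46 uM final, 2 h at 37 °C; luminescence read.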
# [8] = molecular target: Mitogen-activated protein kinase 10 (Mus musculus) (UniProt Q61831); test: JNK3 AlphaScreen Assay (AID 530); conditions: JNK3 lysate, c-Jun phosphorylation; series mostly up to 11.4 µM;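 note: kinase came from lysate of stimulated human HepG2 cells; signal reports phosphorylation of biotinylated GST-cJun 1-79 at Ser73 with 10 µM ATP; % is set by controls: 0 for no effect and ±100 for the full control effect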
# Method in brief: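 Inhibitors reduce antibody binding to phosphorylated biotin-cJun, lowering AlphaScreen luminescence. Lysates from HepG2 cells pre-activated by IL-1beta plus TNF-alpha supplied JNK3; compounds were titrated.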
# [9] = molecular target: 3',5'-cyclic-AMP phosphodiesterase 4B (Homo sapiens) (UniProt Q07343); test: qHTS Assay for Inhibitors of PDE-IV (AID 607; active = well fitted activation curve with a large enough effect in the main read-out, with a control signal flat, not every such curve was filed as active; note: % of control where 0% means no effect); conditions: HEK293 ACTOne CNG channel cells, membrane potential fluorescence; series mostly up to 22.9 µM
# Method in brief: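 HEK293 ACTOne cells with CNG channel (1000/well), endogenous PDE4; membrane potential dye, compounds up to 22.9 uM final. Fluorescence Ex 535/Em 590; RO 20-1724 (100 uM final) as reference.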
# Sequence of Lysosomal acid glucosylceramidase (Homo sapiens) (P04062 whole entry, looked up): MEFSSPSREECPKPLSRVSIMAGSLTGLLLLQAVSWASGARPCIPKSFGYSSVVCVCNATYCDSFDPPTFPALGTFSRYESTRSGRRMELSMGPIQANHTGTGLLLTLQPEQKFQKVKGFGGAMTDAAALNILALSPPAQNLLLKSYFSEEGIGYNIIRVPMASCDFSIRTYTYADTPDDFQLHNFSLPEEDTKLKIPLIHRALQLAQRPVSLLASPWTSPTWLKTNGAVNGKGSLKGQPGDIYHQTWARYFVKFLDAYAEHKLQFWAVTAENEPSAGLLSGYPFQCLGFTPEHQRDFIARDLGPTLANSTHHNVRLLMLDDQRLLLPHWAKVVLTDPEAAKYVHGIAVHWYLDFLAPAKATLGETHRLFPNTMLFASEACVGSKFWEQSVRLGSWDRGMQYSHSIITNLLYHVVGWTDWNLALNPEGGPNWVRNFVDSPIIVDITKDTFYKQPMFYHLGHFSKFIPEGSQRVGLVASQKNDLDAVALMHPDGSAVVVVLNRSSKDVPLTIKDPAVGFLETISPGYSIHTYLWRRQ
# Sequence of Cytochrome P450 1A2 (Homo sapiens) (P05177 whole entry, looked up): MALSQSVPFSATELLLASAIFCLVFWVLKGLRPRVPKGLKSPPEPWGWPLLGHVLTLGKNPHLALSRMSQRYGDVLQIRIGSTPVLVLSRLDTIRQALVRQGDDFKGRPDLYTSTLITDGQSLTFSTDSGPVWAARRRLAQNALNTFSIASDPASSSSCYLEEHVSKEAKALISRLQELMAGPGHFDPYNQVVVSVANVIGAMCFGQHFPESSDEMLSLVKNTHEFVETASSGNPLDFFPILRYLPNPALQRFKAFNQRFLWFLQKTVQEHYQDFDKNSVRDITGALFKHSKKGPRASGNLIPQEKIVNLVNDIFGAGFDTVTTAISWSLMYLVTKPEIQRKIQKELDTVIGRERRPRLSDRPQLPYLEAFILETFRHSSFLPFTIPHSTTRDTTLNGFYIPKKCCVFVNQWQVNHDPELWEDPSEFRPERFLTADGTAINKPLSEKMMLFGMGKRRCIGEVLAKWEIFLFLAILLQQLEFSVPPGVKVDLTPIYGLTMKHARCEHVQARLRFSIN
# Sequence of 3',5'-cyclic-AMP phosphodiesterase 4B (Homo sapiens) (Q07343 whole entry, looked up): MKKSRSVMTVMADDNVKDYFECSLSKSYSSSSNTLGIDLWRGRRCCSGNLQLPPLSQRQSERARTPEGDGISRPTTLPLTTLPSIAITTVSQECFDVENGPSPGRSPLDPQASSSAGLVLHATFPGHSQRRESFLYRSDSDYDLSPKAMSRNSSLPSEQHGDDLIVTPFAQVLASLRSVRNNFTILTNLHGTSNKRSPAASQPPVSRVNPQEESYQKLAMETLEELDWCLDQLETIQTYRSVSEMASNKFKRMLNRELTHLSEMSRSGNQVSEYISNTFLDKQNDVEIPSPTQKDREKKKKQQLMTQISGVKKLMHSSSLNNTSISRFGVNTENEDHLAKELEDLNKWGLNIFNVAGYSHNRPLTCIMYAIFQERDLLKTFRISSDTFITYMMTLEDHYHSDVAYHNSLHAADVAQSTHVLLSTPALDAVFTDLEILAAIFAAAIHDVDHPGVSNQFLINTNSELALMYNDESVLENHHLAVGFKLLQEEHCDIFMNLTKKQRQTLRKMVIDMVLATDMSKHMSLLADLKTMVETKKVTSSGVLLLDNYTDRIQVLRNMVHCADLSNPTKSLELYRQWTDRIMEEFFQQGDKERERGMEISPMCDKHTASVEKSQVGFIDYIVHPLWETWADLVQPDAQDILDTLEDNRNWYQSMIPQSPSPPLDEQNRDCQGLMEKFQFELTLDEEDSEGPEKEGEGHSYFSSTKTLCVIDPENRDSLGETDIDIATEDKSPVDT
# Sequence of Glucocorticoid receptor (Homo sapiens) (P04150 whole entry, looked up, the tested form may be a part): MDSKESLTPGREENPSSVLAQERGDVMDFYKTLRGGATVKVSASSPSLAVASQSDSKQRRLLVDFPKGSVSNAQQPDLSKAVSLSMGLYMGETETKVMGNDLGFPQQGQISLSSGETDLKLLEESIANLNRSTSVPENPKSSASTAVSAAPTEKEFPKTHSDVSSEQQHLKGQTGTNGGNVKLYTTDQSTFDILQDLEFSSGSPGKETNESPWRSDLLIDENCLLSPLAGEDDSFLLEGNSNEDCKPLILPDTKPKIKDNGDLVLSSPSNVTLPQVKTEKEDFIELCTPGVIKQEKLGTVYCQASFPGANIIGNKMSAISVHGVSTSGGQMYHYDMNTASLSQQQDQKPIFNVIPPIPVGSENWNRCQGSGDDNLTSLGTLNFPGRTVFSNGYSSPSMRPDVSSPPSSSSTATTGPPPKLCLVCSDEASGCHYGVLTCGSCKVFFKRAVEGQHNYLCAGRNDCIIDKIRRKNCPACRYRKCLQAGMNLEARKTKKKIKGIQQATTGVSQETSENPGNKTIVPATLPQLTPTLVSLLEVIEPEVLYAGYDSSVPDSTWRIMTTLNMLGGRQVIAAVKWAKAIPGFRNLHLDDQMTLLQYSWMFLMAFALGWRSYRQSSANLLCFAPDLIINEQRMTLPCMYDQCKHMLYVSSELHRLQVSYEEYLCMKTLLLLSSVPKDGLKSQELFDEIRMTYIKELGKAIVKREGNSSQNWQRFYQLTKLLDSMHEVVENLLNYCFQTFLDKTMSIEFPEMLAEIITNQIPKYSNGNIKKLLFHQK
SMILES,Potency [1],"activity change, negative = inhibition [2]",Potency [3],"activity change, negative = inhibition [4]","activity, negative = inhibition [5]",Potency [6],Potency [7],Potency [8],Potency [9],"activity change, negative = inhibition [3]"
NC(N)=N/N=C(\c1ccc(Cl)cc1)C1CC1,> 11.4 µM,8.61%,0.794 µM (active),-17.9%,-1.61%,> 46 µM,> 9.22 µM,inactive,inactive,–
O=C(O)C[C@H]1OCC=C2C[N@@+]3([O-])CC[C@]45c6ccccc6N[C@@H]4[C@@H]1[C@H]2C[C@H]53,> 11.4 µM,9.8%,–,1.94%,3.39%,> 46 µM,> 9.22 µM,inactive,inactive,-14.3% [at 2.29 µM]
O=C(O)c1cc(C(=O)O)nc(C(=O)O)c1,> 11.4 µM,7.15%,inactive,0.674%,3.63%,> 46 µM,> 9.22 µM,inactive,inactive,–
Cc1cccc2c1Oc1ccccc1[C@@H]2NC(=O)c1ccc([N+](=O)[O-])cc1,> 11.4 µM,0.106%,1 µM (active),-2.92%,-4.56%,> 46 µM,> 9.22 µM,inactive,inactive,–
CN(C)Cc1cc(C(C)(C)C)ccc1-c1ccc(C(C)(C)C)cc1CN(C)C,> 11.4 µM,4.9%,–,5.47%,1.89%,> 46 µM,> 9.22 µM,inactive,inactive,-17.9% [at 2.29 µM]
CC(=NCC(=O)O)c1ccccc1,> 11.4 µM,0.333%,3.98 µM (active),13.9%,1.76%,> 46 µM,> 9.22 µM,inactive,inactive,–
O=C(O)c1ccccc1NCn1c(=S)sc2ccccc21,> 11.4 µM,5.4%,0.501 µM (active),7.61%,-1.41%,> 46 µM,> 9.22 µM,inactive,inactive,–
N=C(N)SCc1cccc(-c2nc3ccccc3c(=O)o2)c1,> 11.4 µM,0.968%,–,10.1%,2.22%,> 46 µM,> 9.22 µM,inactive,inactive,-10.3% [at 2.29 µM]
C[N+]1(C)CCc2cc(O)c(O)cc2[C@H]1Cc1ccc(O)c(O)c1,> 11.4 µM,-2.63%,–,-9.29%,6.76%,> 46 µM,> 9.22 µM,inactive,inactive,-12.1% [at 2.29 µM]
O=C(O)[C@@H]1CS[C@@]2(CCCN(Cc3ccccc3)C2)N1,> 11.4 µM,8.03%,–,18.2%,2.47%,> 46 µM,> 9.22 µM,inactive,inactive,-12% [at 2.29 µM]
COC(=O)[C@@H]1O[C@@H](SCCN)[C@@H](O)[C@H](O)[C@H]1O,> 11.4 µM,0.576%,–,2.51%,-0.339%,> 46 µM,> 9.22 µM,inactive,inactive,10.2% [at 2.29 µM]
CN(C)S(=O)(=O)c1nc(Cl)c2[nH]cnc2n1,> 11.4 µM,1.09%,inactive,17.4%,-1.44%,> 46 µM,> 9.22 µM,inactive,inactive,–
c1ccc(CCCNc2nnnc3ccccc23)cc1,> 11.4 µM,-4.34%,3.98 µM (active),-23%,-4.36%,> 46 µM,> 9.22 µM,inactive,inactive,–
NC([N-]/N=C/c1ccccn1)=[S]=[Fe].O=S(=O)(O)O,> 11.4 µM,8.56%,–,-1.69%,-13.8%,> 46 µM,> 9.22 µM,inactive,inactive,15.8% [at 2.29 µM]
Cn1c(C[C@@H](O)c2nc3ccccc3n2C)nc2ccccc21,> 11.4 µM,11.7%,–,13.3%,8.01%,> 46 µM,> 9.22 µM,inactive,inactive,-2.6% [at 2.29 µM]
OCCCN=C1CCCCC1,> 11.4 µM,14.4%,inactive,7.24%,-19.6%,> 46 µM,> 9.22 µM,inactive,inactive,–
C/C(=N\NC(N)=S)c1ccc[nH]1,> 11.4 µM,0.43%,3.16 µM (active),12%,-24.4%,> 46 µM,> 9.22 µM,inactive,inactive,–
CC(C)c1ccc(/C=C2\C=C(c3ccc4ccccc4c3)OC2=O)cc1,> 11.4 µM,-7.05%,–,-17%,4.97%,> 46 µM,> 9.22 µM,inactive,inactive,-24.7% [at 2.29 µM]
CC1(CCC(=O)OC2CCCCC2)OCCO1,> 11.4 µM,4.96%,inactive,19.8%,4.55%,> 46 µM,> 9.22 µM,inactive,inactive,–
O=CN[C@@H](Cc1cnc[nH]1)C(=O)O,> 11.4 µM,4.13%,inactive,2.87%,0.427%,> 46 µM,> 9.22 µM,inactive,inactive,–
NC(=O)[C@@H]1CCCN1Cc1ccc2c(c1)OCO2,> 11.4 µM,-6.11%,3.16 µM (active),7.42%,6.27%,> 46 µM,> 9.22 µM,inactive,inactive,–
CN(C)CCNS(=O)(=O)N(C)C,> 11.4 µM,-0.375%,inactive,3.58%,4.72%,> 46 µM,> 9.22 µM,inactive,inactive,–
CCn1c2ccccc2c2nnc(NCCCO)nc21,> 11.4 µM,7.47%,1.58 µM (active),10.3%,1%,> 46 µM,> 9.22 µM,inactive,inactive,–
NCCNc1ncnc2ccc(Cl)cc12,11.7 µM,5.69%,1 µM (active),-9.27%,-14.9%,> 46 µM,> 9.22 µM,inactive,inactive,–
CCN(CCO)C[C@H]1CCC[C@H]2CCCC[C@@H]21,> 11.4 µM,16.9%,5.01 µM (active),0.328%,4.97%,> 46 µM,> 9.22 µM,inactive,inactive,–
N[C@@H](Cc1cccc([N+](=O)[O-])c1)C(=O)O,> 11.4 µM,-0.119%,inactive,0.16%,0.761%,> 46 µM,> 9.22 µM,inactive,inactive,–
O=C1COC(c2ccccc2O)=NN1CCCN1CCCC1,> 11.4 µM,5.73%,inactive,-11.6%,5.21%,> 46 µM,> 9.22 µM,inactive,inactive,–
C[C@@H](CSC(=N)N)C(N)=O,> 11.4 µM,-3.05%,–,13.8%,9.57%,> 46 µM,> 9.22 µM,inactive,inactive,-6.6% [at 2.29 µM]
O=c1ccnc(SCc2ccc(Cl)cc2)[nH]1,> 11.4 µM,0.709%,inactive,2.66%,6.94%,> 46 µM,> 9.22 µM,inactive,inactive,–
